# Laboratory results reported in PubChem BioAssay (EPA / NIEHS).
# Inconclusive results are not listed. Active and inactive are the calls of the source. How the source made its calls: active means hit-call score of the fitted dose curve at least 0.9, where 1 is the maximum; inconclusive means response in the unintended direction; inactive means score below 0.9.
# How the values were obtained:
# [1] = target: human Matrix Metalloproteinase-7 (MMP7), MMP7 (gene 4316) (UniProt P09237); assay: NVS_ENZ_hMMP7: NovaScreen (NVS) Enzymatic Assay for human Matrix Metalloproteinase-7 (MMP7) (AID 2283183)
# Outline: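 Compounds first tested at 25 uM in duplicate, then at up to 50 uM in concentration series if active. Protease activity measured by fluorescence intensity 1 h after dosing, with fitting relative to DMSO.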
# [2] = target: human Matrix Metalloproteinase-2 (MMP2), MMP2 (gene 4313) (UniProt P08253); assay: NVS_ENZ_hMMP2: NovaScreen (NVS) Enzymatic Assay for human Matrix Metalloproteinase-2 (MMP2) (AID 2283184)
# Outline: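 Compounds first screened in duplicate at a single 25 uM, with actives followed up in concentration series. Recombinant human MMP2 cleaves a fluorogenic substrate; fluorescence taken at 1 h, inhibition fitted relative to DMSO.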
# [3] = target: human Matrix Metalloproteinase-3 (MMP3), MMP3 (gene 4314) (UniProt P08254); assay: NVS_ENZ_hMMP3: NovaScreen (NVS) Enzymatic Assay for human Matrix Metalloproteinase-3 (MMP3) (AID 2283185)
# Outline: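 Fluorescent substrate turnover by recombinant MMP3 read after 1 h, signal loss scored against DMSO. Compounds first run in duplicate at 25 uM single dose, then actives confirmed by concentration series.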
# [4] = target: human p21 Activated Kinase 4 (PAK4), PAK4 (gene 10298) (UniProt O96013); assay: NVS_ENZ_hPAK4: NovaScreen (NVS) Enzymatic Assay for human p21 Activated Kinase 4 (PAK4) (AID 2283189)
# Outline: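 Extracted PAK4 enzyme activity read by fluorescence with mobility-shift separation 1 h after chemical addition. Duplicate single-concentration screen at 25 uM, DMSO as negative control.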
# [5] = target: human Matrix Metalloproteinase-9 (MMP9), MMP9 (gene 4318) (UniProt P14780); assay: NVS_ENZ_hMMP9: NovaScreen (NVS) Enzymatic Assay for human Matrix Metalloproteinase-9 (MMP9) (AID 2283190);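 further: cell-free recombinant MMP9 protease activity read by fluorescent substrate signal; active means inhibition seen as loss of fluorescence signal versus DMSO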
# Outline: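 Screening concentration 25 uM, duplicate wells, then dose series for confirmation. Cell-free enzymatic reaction measured by fluorescence intensity 1 h post-dosing; decreased signal versus DMSO taken as activity.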
# [6] = target: human Protein Phosphatase, Mg2+/Mn2+ Dependent 1A (PPM1A), PPM1A (gene 5494) (UniProt P35813); assay: NVS_ENZ_hPPM1A: NovaScreen (NVS) Enzymatic Assay for human Protein Phosphatase, Mg2+/Mn2+ Dependent 1A (PPM1A) (AID 2283198)
# Outline: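 Primary screen in duplicate at 25 uM, with actives then titrated to a maximum of 50 uM. Recombinant PPM1A dephosphorylation of fluorescent substrate measured at 1 h, with substrate and product separated by mobility shift; inhibition fitted against DMSO.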
# [7] = target: Serine/threonine-protein phosphatase PP1-alpha catalytic subunit (Homo sapiens) (UniProt P62136); assay: NVS_ENZ_hPPP1CA: NovaScreen (NVS) Enzymatic Assay for human Protein Phosphatase 1 Aatalytic subunit Alpha (PPP1CA) (AID 2283200)
# Outline: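 Chemicals were first screened in duplicate at 25 uM, and those passing threshold (e.g. 30% inhibition) were run as concentration series to 50 uM. Cell-free recombinant protein, 1.33 h read, fluorescent substrate/product mobility-shift detection, normalised to DMSO.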
# [8] = target: human NIMA (Never In Mitosis Gene A)-Related Kinase 2 (NEK2), NEK2 (gene 4751) (UniProt P51955); assay: NVS_ENZ_hNEK2: NovaScreen (NVS) Enzymatic Assay for human NIMA (Never In Mitosis Gene A)-Related Kinase 2 (NEK2) (AID 2283188)
# Outline: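 Compounds were first screened in duplicate at 25 uM, with actives followed up in concentration series. Recombinant NEK2 activity, cell-free, was read 1 h after dosing by fluorescence intensity after mobility-shift separation. Signal loss was scored against DMSO.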
# [9] = target: human Phosphodiesterase 5 (PDE5), PDE5A (gene 8654) (UniProt O76074); assay: NVS_ENZ_hPDE5: NovaScreen (NVS) Enzymatic Assay for human Phosphodiesterase 5 (PDE5) (AID 2283194)
# Outline: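 Screening began in duplicate at 25 uM, with actives taken into concentration-response. Enzyme activity of recombinant PDE5 toward its substrate was measured at 1 h by fluorescence mobility-shift detection, relative to DMSO controls.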
# [10] = target: human Mitogen- and Stress-activated Protein Kinase-1 (Msk1), RPS6KA5 (gene 9252) (UniProt O75582); assay: NVS_ENZ_hMsk1: NovaScreen (NVS) Enzymatic Assay for human Mitogen- and Stress-activated Protein Kinase-1 (Msk1) (AID 2283187)
# Outline: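 Chemicals first run in duplicate at 25 uM, with actives followed up in singleton concentration series to 50 uM maximum. Enzyme activity came from substrate/product mobility-shift separation with fluorescence detection after 1 h incubation of the recombinant protein.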
# [11] = target: human Phosphodiesterase 4A1 (PDE4A1), PDE4A (gene 5141) (UniProt P27815); assay: NVS_ENZ_hPDE4A1: NovaScreen (NVS) Enzymatic Assay for human Phosphodiesterase 4A1 (PDE4A1) (AID 2283191)
# Outline: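 Fluorescent substrate turnover by recombinant PDE4A1 read after 1 h by mobility-shift separation. Primary duplicate screen at 25 uM; hits retested in concentration series with a 50 uM maximum, relative to DMSO.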
# [12] = target: cAMP-dependent protein kinase catalytic subunit alpha (Homo sapiens) (UniProt P17612); assay: NVS_ENZ_hPKA: NovaScreen (NVS) Enzymatic Assay for human Protein Kinase A (PKA) (AID 2283192)
# Outline: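 Cell-free kinase activity read by fluorescence after mobility-shift separation of substrate and product, 1 h post-dosing. Single-concentration duplicate screen (25 uM) preceded singleton concentration series (top 50 uM); loss of signal versus DMSO.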
# [13] = target: human Phosphodiesterase 10 (PDE10), PDE10A (gene 10846) (UniProt Q9Y233); assay: NVS_ENZ_hPDE10: NovaScreen (NVS) Enzymatic Assay for human Phosphodiesterase 10 (PDE10) (AID 2283195)
# Outline: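 Fluorescence readout after mobility-shift separation of substrate and product, 1 h reaction with recombinant human enzyme. Single-concentration duplicates at 25 uM, then concentration-response up to 50 uM for chemicals reaching threshold; DMSO baseline.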
# [14] = target: human Phosphoinositide 3-kinase alpha (PI3Ka), PIK3CA (gene 5290) (UniProt P42336); assay: NVS_ENZ_hPI3Ka: NovaScreen (NVS) Enzymatic Assay for human Phosphoinositide 3-kinase alpha (PI3Ka) (AID 2283196)
# Outline: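 Duplicate single-point screen (25 uM), then singleton dose-response (max 50 uM) for compounds meeting the threshold. Cell-free kinase reaction, 1 h; fluorescent mobility-shift readout.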
# PPP2CA (gene 5515) = PPP2CA (gene 5515) (UniProt P67775); assay: NVS_ENZ_hPPP2CA: NovaScreen (NVS) Enzymatic Assay for human Protein Phosphatase 2 Aatalytic subunit Alpha (PPP2CA) (AID 2283199)
# Outline: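 Cell-free phosphatase activity: fluorescent substrate turnover by recombinant human enzyme, resolved by mobility shift at 1.33 h. Compounds passing the 25 uM duplicate primary screen were rerun in singleton series with a 50 uM top concentration.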
# [15] = target: human Protein Tyrosine Phosphatase Non-receptor Type 1 (PTPN1), PTPN1 (gene 5770) (UniProt P18031); assay: NVS_ENZ_hPTPN1: NovaScreen (NVS) Enzymatic Assay for human Protein Tyrosine Phosphatase Non-receptor Type 1 (PTPN1) (AID 2283201)
# Outline: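 Chemicals were first tested in duplicate at 25 uM, and those passing threshold went on to singleton concentration series topping at 50 uM. Recombinant enzyme, specific substrate, product separated by mobility shift, fluorescence read at 1.33 h; activity loss relative to DMSO.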
# [16] = target: Tyrosine-protein phosphatase non-receptor type 11 (Homo sapiens) (UniProt Q06124); assay: NVS_ENZ_hPTPN11: NovaScreen (NVS) Enzymatic Assay for human Protein Tyrosine Phosphatase Non-receptor Type 11 (PTPN11) (AID 2283202)
# Outline: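 Compounds first tested in duplicate at 25 uM; those reaching ~30% inhibition rerun in singleton concentration-response, top 50 uM. Phosphatase activity measured after 0.5 h by fluorescence with mobility-shift separation, relative to DMSO.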
# [17] = target: human Phosphatase and Tensin Homolog (PTEN), PTEN (gene 5728) (UniProt P60484); assay: NVS_ENZ_hPTEN: NovaScreen (NVS) Enzymatic Assay for human Phosphatase and Tensin Homolog (PTEN) (AID 2283203)
# Outline: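 Loss of fluorescent product signal after mobility-shift separation reports PTEN activity, recombinant human enzyme, 1 h after compound addition. Single 25 uM duplicate screen, then concentration-response on actives; DMSO baseline.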
# [18] = target: Tyrosine-protein phosphatase non-receptor type 13 (Homo sapiens) (UniProt Q12923); assay: NVS_ENZ_hPTPN13: NovaScreen (NVS) Enzymatic Assay for human Protein Tyrosine Phosphatase Non-receptor Type 13 (PTPN13) (AID 2283205)
# Outline: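 Screened first at a single 25 uM in duplicate; compounds passing the threshold (e.g. 30% inhibition) were rerun in concentration series, top 50 uM. Recombinant enzyme, fluorescent substrate, mobility-shift separation, 0.5 h read. Data fitted as inhibition relative to DMSO.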
# [19] = target: Tyrosine-protein phosphatase non-receptor type 12 (Homo sapiens) (UniProt Q05209); assay: NVS_ENZ_hPTPN12: NovaScreen (NVS) Enzymatic Assay for human Protein Tyrosine Phosphatase Non-receptor Type 12 (PTPN12) (AID 2283204)
# Outline: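 Single-concentration duplicates (25 uM) preceded singleton concentration-response up to 50 uM for chemicals passing threshold. Cell-free recombinant PTPN12 activity was read 1.33 h after dosing via fluorescence after mobility-shift separation; loss of signal versus DMSO.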
# Tyrosine-protein phosphatase non-receptor type 13 (Homo sapiens), sequence (Q12923 whole entry, looked up): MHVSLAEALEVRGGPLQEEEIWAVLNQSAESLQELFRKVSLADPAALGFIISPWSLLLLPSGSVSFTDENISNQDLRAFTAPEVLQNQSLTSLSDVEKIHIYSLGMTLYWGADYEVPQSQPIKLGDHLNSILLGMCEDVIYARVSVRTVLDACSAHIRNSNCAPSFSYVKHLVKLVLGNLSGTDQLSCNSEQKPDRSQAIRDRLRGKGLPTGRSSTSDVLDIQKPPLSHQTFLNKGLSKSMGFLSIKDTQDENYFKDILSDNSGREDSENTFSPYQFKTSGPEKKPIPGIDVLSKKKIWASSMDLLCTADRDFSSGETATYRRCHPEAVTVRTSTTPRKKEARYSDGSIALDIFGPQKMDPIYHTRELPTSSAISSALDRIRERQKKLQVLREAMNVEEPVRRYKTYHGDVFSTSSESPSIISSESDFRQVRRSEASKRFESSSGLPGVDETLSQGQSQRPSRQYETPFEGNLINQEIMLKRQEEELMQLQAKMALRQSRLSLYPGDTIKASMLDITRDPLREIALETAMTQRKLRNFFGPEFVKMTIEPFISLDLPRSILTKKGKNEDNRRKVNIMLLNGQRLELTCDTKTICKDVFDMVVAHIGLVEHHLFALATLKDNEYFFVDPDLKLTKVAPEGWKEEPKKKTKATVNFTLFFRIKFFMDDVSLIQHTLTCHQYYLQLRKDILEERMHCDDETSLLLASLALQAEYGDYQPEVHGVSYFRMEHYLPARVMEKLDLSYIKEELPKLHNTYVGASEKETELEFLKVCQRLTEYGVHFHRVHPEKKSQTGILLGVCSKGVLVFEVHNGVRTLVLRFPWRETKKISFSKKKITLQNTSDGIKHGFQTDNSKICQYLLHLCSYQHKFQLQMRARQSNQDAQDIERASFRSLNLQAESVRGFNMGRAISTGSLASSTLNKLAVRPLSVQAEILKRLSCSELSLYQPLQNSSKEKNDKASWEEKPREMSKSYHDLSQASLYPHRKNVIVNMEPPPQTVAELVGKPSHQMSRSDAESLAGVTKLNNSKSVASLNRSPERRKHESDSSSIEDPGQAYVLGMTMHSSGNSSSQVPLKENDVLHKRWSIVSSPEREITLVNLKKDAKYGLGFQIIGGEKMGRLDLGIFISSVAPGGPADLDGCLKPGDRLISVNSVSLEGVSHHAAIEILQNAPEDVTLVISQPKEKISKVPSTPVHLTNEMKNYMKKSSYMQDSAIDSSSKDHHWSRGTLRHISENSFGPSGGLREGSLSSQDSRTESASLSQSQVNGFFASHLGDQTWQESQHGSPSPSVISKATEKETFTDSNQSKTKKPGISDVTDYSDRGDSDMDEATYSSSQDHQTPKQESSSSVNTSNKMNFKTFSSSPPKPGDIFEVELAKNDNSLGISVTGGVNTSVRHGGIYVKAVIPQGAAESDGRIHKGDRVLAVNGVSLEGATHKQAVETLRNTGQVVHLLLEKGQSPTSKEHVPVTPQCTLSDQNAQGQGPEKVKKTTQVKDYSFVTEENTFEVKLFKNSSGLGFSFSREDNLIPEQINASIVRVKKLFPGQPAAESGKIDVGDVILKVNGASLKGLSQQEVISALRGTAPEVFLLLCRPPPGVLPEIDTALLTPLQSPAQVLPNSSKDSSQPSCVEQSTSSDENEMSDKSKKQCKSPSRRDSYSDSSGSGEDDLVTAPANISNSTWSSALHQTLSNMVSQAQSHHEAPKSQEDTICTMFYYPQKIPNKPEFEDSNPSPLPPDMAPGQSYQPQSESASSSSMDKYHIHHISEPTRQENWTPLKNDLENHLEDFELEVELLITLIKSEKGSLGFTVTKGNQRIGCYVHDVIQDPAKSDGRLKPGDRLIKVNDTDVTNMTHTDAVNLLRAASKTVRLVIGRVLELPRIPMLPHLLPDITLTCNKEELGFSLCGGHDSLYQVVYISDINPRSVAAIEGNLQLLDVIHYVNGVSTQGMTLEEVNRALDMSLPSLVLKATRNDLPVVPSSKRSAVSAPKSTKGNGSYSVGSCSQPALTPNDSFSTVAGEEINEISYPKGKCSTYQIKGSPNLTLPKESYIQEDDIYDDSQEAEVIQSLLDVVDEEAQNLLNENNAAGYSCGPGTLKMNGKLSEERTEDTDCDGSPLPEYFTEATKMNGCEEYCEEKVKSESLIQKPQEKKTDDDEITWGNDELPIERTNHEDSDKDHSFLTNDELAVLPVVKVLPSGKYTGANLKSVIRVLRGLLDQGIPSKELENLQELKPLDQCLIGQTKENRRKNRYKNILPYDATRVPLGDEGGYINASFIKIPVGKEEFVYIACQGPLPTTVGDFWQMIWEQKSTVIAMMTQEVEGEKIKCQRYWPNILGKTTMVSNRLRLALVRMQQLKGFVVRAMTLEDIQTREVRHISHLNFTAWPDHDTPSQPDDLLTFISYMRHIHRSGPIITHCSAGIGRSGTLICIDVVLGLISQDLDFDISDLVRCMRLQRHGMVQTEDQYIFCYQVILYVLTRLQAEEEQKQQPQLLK
# PPP2CA (gene 5515), sequence (P67775 whole entry, looked up): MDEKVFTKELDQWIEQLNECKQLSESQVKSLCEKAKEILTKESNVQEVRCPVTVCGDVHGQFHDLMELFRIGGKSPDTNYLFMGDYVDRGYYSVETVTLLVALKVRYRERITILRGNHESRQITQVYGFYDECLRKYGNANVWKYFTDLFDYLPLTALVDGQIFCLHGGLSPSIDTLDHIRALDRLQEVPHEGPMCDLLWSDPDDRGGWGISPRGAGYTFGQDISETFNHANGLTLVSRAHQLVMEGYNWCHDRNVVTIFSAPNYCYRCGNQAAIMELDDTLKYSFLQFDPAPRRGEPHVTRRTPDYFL
# human Matrix Metalloproteinase-2 (MMP2), MMP2 (gene 4313), sequence (P08253 whole entry, looked up): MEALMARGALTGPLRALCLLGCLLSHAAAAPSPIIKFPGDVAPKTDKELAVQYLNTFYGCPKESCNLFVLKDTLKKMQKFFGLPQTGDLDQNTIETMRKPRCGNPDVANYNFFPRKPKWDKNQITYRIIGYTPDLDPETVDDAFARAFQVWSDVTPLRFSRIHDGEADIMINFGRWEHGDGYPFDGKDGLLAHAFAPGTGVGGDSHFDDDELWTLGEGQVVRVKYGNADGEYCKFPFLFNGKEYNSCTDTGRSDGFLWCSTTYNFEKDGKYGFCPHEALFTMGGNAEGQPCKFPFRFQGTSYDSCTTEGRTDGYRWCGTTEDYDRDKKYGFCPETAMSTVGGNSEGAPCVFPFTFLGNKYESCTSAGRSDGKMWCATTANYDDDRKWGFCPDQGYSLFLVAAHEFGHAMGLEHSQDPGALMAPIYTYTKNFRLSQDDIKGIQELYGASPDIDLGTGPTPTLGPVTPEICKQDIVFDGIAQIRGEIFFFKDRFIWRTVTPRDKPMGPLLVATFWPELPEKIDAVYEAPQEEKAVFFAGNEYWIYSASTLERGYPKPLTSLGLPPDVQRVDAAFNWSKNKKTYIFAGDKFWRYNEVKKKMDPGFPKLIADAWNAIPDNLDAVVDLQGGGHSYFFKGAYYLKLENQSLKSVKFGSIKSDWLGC
# human Matrix Metalloproteinase-7 (MMP7), MMP7 (gene 4316), sequence (P09237 whole entry, looked up): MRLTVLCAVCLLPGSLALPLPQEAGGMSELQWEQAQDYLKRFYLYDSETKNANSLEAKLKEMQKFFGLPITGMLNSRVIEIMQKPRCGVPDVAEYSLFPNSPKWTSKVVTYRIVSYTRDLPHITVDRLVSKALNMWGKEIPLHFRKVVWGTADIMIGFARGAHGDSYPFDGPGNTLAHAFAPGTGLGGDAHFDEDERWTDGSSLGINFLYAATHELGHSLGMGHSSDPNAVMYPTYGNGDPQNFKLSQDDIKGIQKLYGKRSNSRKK
# Serine/threonine-protein phosphatase PP1-alpha catalytic subunit (Homo sapiens), sequence (P62136 whole entry, looked up): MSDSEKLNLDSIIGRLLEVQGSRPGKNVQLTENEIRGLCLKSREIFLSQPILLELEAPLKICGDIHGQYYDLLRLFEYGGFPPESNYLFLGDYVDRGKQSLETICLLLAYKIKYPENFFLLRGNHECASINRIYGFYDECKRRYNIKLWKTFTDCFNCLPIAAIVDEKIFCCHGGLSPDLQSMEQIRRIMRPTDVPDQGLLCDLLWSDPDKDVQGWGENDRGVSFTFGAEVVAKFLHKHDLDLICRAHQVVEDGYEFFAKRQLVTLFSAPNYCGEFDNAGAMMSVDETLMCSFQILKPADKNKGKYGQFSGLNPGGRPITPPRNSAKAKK
# human Matrix Metalloproteinase-3 (MMP3), MMP3 (gene 4314), sequence (P08254 whole entry, looked up): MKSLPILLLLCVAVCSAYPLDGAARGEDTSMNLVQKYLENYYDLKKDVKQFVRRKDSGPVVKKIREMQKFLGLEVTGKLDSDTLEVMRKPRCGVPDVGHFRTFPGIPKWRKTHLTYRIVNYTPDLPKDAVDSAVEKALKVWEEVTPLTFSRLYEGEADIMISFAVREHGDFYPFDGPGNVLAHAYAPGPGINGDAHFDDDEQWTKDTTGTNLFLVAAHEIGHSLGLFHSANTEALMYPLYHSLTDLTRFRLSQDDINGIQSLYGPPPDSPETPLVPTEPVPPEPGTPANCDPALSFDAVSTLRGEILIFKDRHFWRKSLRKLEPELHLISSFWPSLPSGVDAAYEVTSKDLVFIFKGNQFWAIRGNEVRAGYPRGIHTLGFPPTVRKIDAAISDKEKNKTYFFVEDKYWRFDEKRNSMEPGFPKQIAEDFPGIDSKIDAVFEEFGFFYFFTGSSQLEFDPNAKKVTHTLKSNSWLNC
# human Phosphatase and Tensin Homolog (PTEN), PTEN (gene 5728), sequence (P60484 whole entry, looked up): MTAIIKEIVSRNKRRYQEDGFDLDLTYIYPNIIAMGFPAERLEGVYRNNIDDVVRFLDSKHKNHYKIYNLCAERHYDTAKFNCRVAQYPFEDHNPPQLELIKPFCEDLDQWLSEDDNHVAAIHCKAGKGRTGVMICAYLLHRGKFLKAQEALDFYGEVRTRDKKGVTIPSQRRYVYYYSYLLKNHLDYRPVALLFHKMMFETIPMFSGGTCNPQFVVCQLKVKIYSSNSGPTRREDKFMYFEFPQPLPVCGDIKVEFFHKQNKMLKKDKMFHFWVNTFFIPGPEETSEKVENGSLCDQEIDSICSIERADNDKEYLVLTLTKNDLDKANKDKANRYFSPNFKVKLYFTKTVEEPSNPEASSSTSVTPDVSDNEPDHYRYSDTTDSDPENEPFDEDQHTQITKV
smiles,measurement,setting,value
CC(C)N(Cc1ccccc1)C(=O)C(C)(C)C,outcome,[1],inactive
CC(C)COC(=O)c1ccccc1C(=O)OCC(C)C,outcome,[1],inactive
CC(C)(C)C(O)(CCc1ccc(Cl)cc1)Cn1cncn1 (configuration not stated),outcome,[2],inactive
same,outcome,[3],inactive
COc1cc(C=O)cc2c1[C@H](COC(N)=O)[C@]1(OC(C)=O)ON2C[C@H]2[C@@H]1N2C(C)=O,outcome,[4],inactive
Oc1ccccc1Cl,outcome,[2],inactive
same,outcome,[3],inactive
CN(C)C(=O)Nc1ccc(Cl)cc1,AC50,[2],17.9 µM (active)
same,outcome,[3],inactive
c1ccc2c(c1)-c1cccc3cccc-2c13,AC50,[3],5.24 µM (active)
Cc1ccc(N=C=O)cc1N=C=O,AC50,[2],10.3 µM (active)
same,AC50,[3],40 µM (active)
same,outcome,[5],inactive
same,outcome,[6],inactive
same,outcome,[7],inactive
Cc1cc(N=Nc2ccccc2C)ccc1N,outcome,[4],inactive
CN(C)[C@@H]1C(=O)C(C(N)=O)=C(O)[C@@]2(O)C(=O)C3=C(O)c4c(O)cccc4[C@@](C)(O)[C@H]3C[C@@H]12,outcome,[3],inactive
[As]#[In],outcome,[1],inactive
CCCCCOC(=O)c1ccccc1C(=O)OCCCCC,outcome,[2],inactive
same,AC50,[5],12.6 µM (active)
Clc1ccc(C(c2ccc(Cl)cc2)C(Cl)(Cl)Cl)cc1,outcome,[2],inactive
same,outcome,[5],inactive
CCC[CH2][Sn]([Cl])([CH2]CCC)[CH2]CCC,AC50,[1],12.8 µM (active)
ClCCOCCCl,outcome,[3],inactive
CCCCC(CC)COC(=O)c1ccc(C(=O)OCC(CC)CCCC)c(C(=O)OCC(CC)CCCC)c1 (configuration not stated),outcome,[8],inactive
same,outcome,[9],inactive
CCNS(=O)(=O)C(F)(F)C(F)(F)C(F)(F)C(F)(F)C(F)(F)C(F)(F)C(F)(F)C(F)(F)F,outcome,[1],inactive
same,outcome,[10],inactive
same,outcome,[8],inactive
same,outcome,[4],inactive
same,outcome,[11],inactive
same,outcome,[12],inactive
same,outcome,[9],inactive
same,outcome,[13],inactive
same,outcome,[14],inactive
same,outcome,PPP2CA (gene 5515),inactive
same,outcome,[15],inactive
same,outcome,[16],inactive
same,outcome,[17],inactive
same,outcome,[18],inactive
CNC(=O)Oc1cccc2c1OC(C)(C)C2,outcome,[2],inactive
CCN(CC)N=O,outcome,[10],inactive
same,outcome,[12],inactive
same,outcome,[9],inactive
same,outcome,PPP2CA (gene 5515),inactive
same,outcome,[15],inactive
same,outcome,[16],inactive
same,outcome,[19],inactive
Clc1ccc(Cl)c(Cl)c1,outcome,[3],inactive
same,outcome,PPP2CA (gene 5515),inactive
Nc1ccc(Oc2ccc(N)cc2)cc1,AC50,[2],19.2 µM (active)
O=C(Nc1ccccc1)c1ccccc1I,outcome,[1],inactive
Cn1cc(-c2ccccc2)c(=O)c(-c2cccc(C(F)(F)F)c2)c1,outcome,[4],inactive
same,outcome,[17],inactive
C[C@]12C=CC3=C4CCC(=O)C=C4CC[C@H]3[C@@H]1CC[C@@H]2O,outcome,[4],inactive
CCOc1cccc(C2(N3CCN(c4ccccc4)CC3)CCC(C)CC2)c1 (configuration not stated),outcome,[12],inactive
Oc1ccc2ccc3cccc4ccc1c2c34,AC50,[12],6.65 µM (active)
O=C(Oc1ccc(Br)cc1)N1CCN2CCC1CC2,outcome,[13],inactive
Nc1ccc([N+](=O)[O-])cc1,outcome,[7],inactive
N#CC(Br)(Br)C(N)=O,outcome,[7],inactive
O=C1CCCO1,outcome,[18],inactive
O=Cc1ccco1,AC50,[18],0.13 µM (active)
